Laboratory results as given in PubChem BioAssay AID1159580 (chemical genetic matrix, 2015).
Screen size: about 5,500 compounds; about 2,000 (36%) were called active. Roughly 18% stayed inconclusive and do not appear here. No stated cut-off is given here; in the data, active means normalized growth mostly below about 0.91 (no sharp cut-off); inconclusive means no clear call, values can overlap the other calls; inactive means mostly above about 0.92. This is one part of the list.

Assay: chemical genetic growth profiling, strain panel (AID 1159580);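 further: tested at 20 µM; growth read once vehicle control cultures reached saturation at 30 °C; 1 = growth at the plate median or of vehicle wells; lower values mean less growth of the strain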
Conditions: growth OD

Measured: normalized growth

N[C@H](Cc1ccccc1)C(=O)O
inactive: S. cerevisiae deletion strains, locus YJR043C, strain POL32, hits give low values 1.01 | S. cerevisiae deletion strains, locus YJR066W, strain TOR1, hits give low values 0.943 | S. cerevisiae deletion strains, locus YKL009W, strain mrt4, hits give low values 1.01 | S. cerevisiae deletion strains, locus YKL068W, hits give low values 1.01 | S. cerevisiae deletion strains, locus YKL085W, strain MDH1 (second series), hits give low values 1.01 | S. cerevisiae deletion strains, locus YKL085W, strain MDH1, hits give low values 1.01 | S. cerevisiae deletion strains, locus YKL160W, strain elf1, hits give low values 1.04 | S. cerevisiae deletion strains, locus YKL190W, strain CNB1, hits give low values 1.02 | S. cerevisiae deletion strains, locus YKR001C, strain vps1, hits give low values 0.997 | S. cerevisiae deletion strains, locus YKR026C, strain gcn3, hits give low values 0.988 | S. cerevisiae deletion strains, locus YKR091W, strain srl3, hits give low values 1 | S. cerevisiae deletion strains, locus YLL001W, strain dnm1, hits give low values 0.973 | S. cerevisiae deletion strains, locus YLL026W, hits give low values 0.984 | S. cerevisiae deletion strains, locus YLL041C, strain sdh2, hits give low values 1 | S. cerevisiae deletion strains, locus YLR027C, strain aat2, hits give low values 1 | S. cerevisiae deletion strains, locus YLR039C, strain RIC1, hits give low values 1.02 | S. cerevisiae deletion strains, locus YLR058C, strain SHM2, hits give low values 1.02 | S. cerevisiae deletion strains, locus YLR102C, strain apc9, hits give low values 0.995 | S. cerevisiae deletion strains, locus YLR113W, strain HOG1, hits give low values 1.05 | S. cerevisiae deletion strains, locus YLR221C, strain rsa3, hits give low values 0.975 | S. cerevisiae deletion strains, locus YLR258W, strain gsy2, hits give low values 1.03 | S. cerevisiae deletion strains, locus YLR262C, strain YPT6 (second series), hits give low values 0.987 | S. cerevisiae deletion strains, locus YLR262C, strain YPT6, hits give low values 1.04 | S. cerevisiae deletion strains, locus YLR268W, strain sec22, hits give low values 0.994 | S. cerevisiae deletion strains, locus YLR320W, strain mms22, hits give low values 0.949 | S. cerevisiae deletion strains, locus YLR330W, strain CHS5, hits give low values 1.02 | S. cerevisiae deletion strains, locus YLR342W, strain FKS1 (second series), hits give low values 1 | S. cerevisiae deletion strains, locus YLR342W, strain FKS1, hits give low values 1.02 | S. cerevisiae deletion strains, locus YLR357W, strain rsc2, hits give low values 1.01 | S. cerevisiae deletion strains, locus YLR370C, strain arc18, hits give low values 1 | S. cerevisiae deletion strains, locus YLR371W, strain rom2, hits give low values 0.982 | S. cerevisiae deletion strains, locus YLR384C, strain iki3, hits give low values 0.991 | S. cerevisiae deletion strains, locus YLR418C, strain cdc73, hits give low values 0.975 | S. cerevisiae deletion strains, locus YML016C, strain PPZ1, hits give low values 1.01 | S. cerevisiae deletion strains, locus YML032C, strain rad52, hits give low values 0.986 | S. cerevisiae deletion strains, locus YML120C, strain ndi1, hits give low values 0.987 | S. cerevisiae deletion strains, locus YML124C, strain tub3, hits give low values 0.997 | S. cerevisiae deletion strains, locus YMR058W, strain fet3, hits give low values 0.987 | S. cerevisiae deletion strains, locus YMR078C, strain ctf18, hits give low values 1 | S. cerevisiae deletion strains, locus YMR125W, strain sto1, hits give low values 1 | S. cerevisiae deletion strains, locus YMR129W, hits give low values 0.978 | S. cerevisiae deletion strains, locus YMR205C, strain PFK2, hits give low values 0.985 | S. cerevisiae deletion strains, locus YMR223W, strain ubp8, hits give low values 1.01 | S. cerevisiae deletion strains, locus YMR231W, strain pep5, hits give low values 0.984 | S. cerevisiae deletion strains, locus YMR263W, strain SAP30, hits give low values 1.01 | S. cerevisiae deletion strains, locus YMR307W, strain GAS1, hits give low values 1.01 | S. cerevisiae deletion strains, locus YNL067W, strain RPL9B, hits give low values 1.02 | S. cerevisiae deletion strains, locus YNL071W, strain lat1, hits give low values 0.983 | S. cerevisiae deletion strains, locus YNL128W, strain TEP1, hits give low values 1.02 | S. cerevisiae deletion strains, locus YNL153C, strain GIM3, hits give low values 1.03 | S. cerevisiae deletion strains, locus YNL183C, strain NPR1, hits give low values 0.988 | S. cerevisiae deletion strains, locus YNL209W, strain ssb2, hits give low values 1.02 | S. cerevisiae deletion strains, locus YNL233W, strain BNI4, hits give low values 1.01 | S. cerevisiae deletion strains, locus YNL248C, strain rpa49, hits give low values 1 | S. cerevisiae deletion strains, locus YNL250W, strain rad50, hits give low values 1 | S. cerevisiae deletion strains, locus YNL271C, strain bni1, hits give low values 1.01 | S. cerevisiae deletion strains, locus YNL298W, strain CLA4, hits give low values 1.02 | S. cerevisiae deletion strains, locus YNL307C, strain MCK1, hits give low values 0.993 | S. cerevisiae deletion strains, locus YNL322C, strain KRE1 (second series), hits give low values 1.03 | S. cerevisiae deletion strains, locus YNR049C, strain mso1, hits give low values 1 | S. cerevisiae deletion strains, locus YNR052C, strain pop2, hits give low values 1.01 | S. cerevisiae deletion strains, locus YOL006C, strain TOP1, hits give low values 1.03 | S. cerevisiae deletion strains, locus YOL012C, strain htz1 2.29 | S. cerevisiae deletion strains, locus YOL147C, strain pex11, hits give low values 1.01 | S. cerevisiae deletion strains, locus YOR001W, strain rrp6, hits give low values 0.943 | S. cerevisiae deletion strains, locus YOR061W, strain CKA2, hits give low values 1.02 | S. cerevisiae deletion strains, locus YOR069W, strain VPS5, hits give low values 1.01 | S. cerevisiae deletion strains, locus YOR070C, strain gyp1, hits give low values 0.983 | S. cerevisiae deletion strains, locus YOR080W, strain dia2, hits give low values 0.988 | S. cerevisiae deletion strains, locus YOR083W, strain WHI5, hits give low values 0.991 | S. cerevisiae deletion strains, locus YOR106W, strain vam3, hits give low values 1.03 | S. cerevisiae deletion strains, locus YOR136W, strain idh2, hits give low values 1 | S. cerevisiae deletion strains, locus YOR144C, strain elg1, hits give low values 0.999 | S. cerevisiae deletion strains, locus YOR184W, strain ser1, hits give low values 0.994 | S. cerevisiae deletion strains, locus YOR231W, strain MKK1, hits give low values 1.08 | S. cerevisiae deletion strains, locus YOR265W, strain rbl2, hits give low values 0.992 | S. cerevisiae deletion strains, locus YOR270C, strain vph1, hits give low values 0.986 | S. cerevisiae deletion strains, locus YOR290C, strain snf2, hits give low values 1.02 | S. cerevisiae deletion strains, locus YOR316C, strain cot1, hits give low values 1 | S. cerevisiae deletion strains, locus YPL051W, strain arl3, hits give low values 1.01 | S. cerevisiae deletion strains, locus YPL078C, strain atp4, hits give low values 1.03 | S. cerevisiae deletion strains, locus YPL106C, strain sse1, hits give low values 1.03 | S. cerevisiae deletion strains, locus YPL240C, strain hsp82, hits give low values 0.994 | S. cerevisiae deletion strains, locus YPL256C, strain CLN2, hits give low values 1.06 | S. cerevisiae deletion strains, locus YPR119W, strain clb2, hits give low values 0.995 | S. cerevisiae deletion strains, locus YPR141C, strain kar3, hits give low values 1 | S. cerevisiae deletion strains, locus YPR163C, strain tif3, hits give low values 1 | S. cerevisiae deletion strains, locus YPR167C, strain met16, hits give low values 1 | S. cerevisiae deletion strains, strain wtn01, hits give low values 0.996 | S. cerevisiae strains, strain wild type, hits give low values 1.01
